From PubChem BioAssay (Tox21) come the findings set out here.

The source made the active and inactive calls. The call rests on the fitted dose curve; in most records, active means well fitted cell-killing curve with a large enough effect in the repeat runs; inconclusive means weak or mixed curves, or effect the other way; inactive means flat fitted curve, though single readings scatter.

The assay is described as follows: qHTS assay to identify small molecule HDAC inhibitors - cell viability counter screen (AID 1259365). Further: nearly all actives have a fitted effect of over 50% in size. Conditions: HCT-116 viability, CellTiter-Glo ATP luminescence, 2 h; series mostly up to 92.4 µM. The text has this:
U.S. Tox21 Program National Center for Advancing Translational Sciences [NCATS] NIH Chemical Genomics Center [NCGC] U.S. Environmental Protection Agency [EPA] National Institutes of Environmental Health Sciences [NIEHS] National Toxicology Program [NTP] U.S. Food and Drug Administration [FDA] Tox21 Assay Overview: Histone deacetylases (HDACs) are a group of epigenetic enzymes that regulate gene expression by histone deacetylation. HDACs are capable of introducing epigenetic modifications and such aberrations contribute to the onset and progression of several human diseases, thus making HDACs a popular therapeutic target. For identifying endogenous class I/II HDAC inhibitors a homogenous, luminogenic HDAC I/II cell based assay was used to measure the relative activity of class I and II HDACs from cells. Wild type HCT-116 cells were used to screen Tox21 compound libraries for identifying class I/II HDAC inhibitors.
Tox21 Assay Protocol Summary: HCT-116 cells were dispensed at 1,500 per well in 5uL of culture medium into white solid bottom 1536-well plates (Greiner Bio-One, Monroe, NC) using a Multidrop Combi (Thermo Scientific, Waltham, MA) dispenser. The assay plates were incubated at 37 C and 5% CO2 for an overnight, and then 23nL of compounds dissolved in DMSO and positive control were transferred using a Pintool station (Wako, San Diego, CA). The assay plates were incubated at 37C and 5% CO2 for 2hr. After compound treatment, 4uL of CellTiter-Glo reagent (Promega Corporation, Madison, WI) was added to each well of the assay plates using Flying Reagent Dispenser (FRD, Aurora Discovery, San Diego, CA) and incubated the assay plates at room temperature for 30min. The luminescence signal was quantified using a ViewLux plate reader (Perkin Elmer, Shelton, CT).
As to `[N-]=[N+]=CC(=O)OC[C@H](N)C(=O)O`, the molecule was classed as inactive.
As for `CCOP(=S)(OCC)Oc1ccc([N+](=O)[O-])cc1`, the entry is “inactive”; as for `Cc1cccc(C)c1N`, “inactive”; as for `Cc1cc(Cl)ccc1OC(C)C(=O)O` (stereo not given), “inactive”.
For the molecule `CC(C)CCCCCCOC(=O)c1ccccc1C(=O)OCCCCCCC(C)C`, the molecule was called inactive.
Then `COP(=S)(OC)Oc1ccc(SC)c(C)c1`, with “inactive”; and `CN(C)NC(=O)CCC(=O)O`, with “inactive”; and `CNC(=O)O/N=C/C(C)(C)S(C)=O` (stereo not given), with “inactive”.
For the molecule `CC(=O)/C=C/c1ccccc1`, the call was inactive.
Then `CNCC(O)c1ccc(O)cc1` (stereo not given), with “inactive”; and `O=C/C=C/c1ccccc1`, with “inactive”.
Then `NNc1ccccc1`, with “inactive”.
`O=C(O)C(Br)Br`: the outcome was inactive.
For `O=C(O)CCCc1ccc(N(CCCl)CCCl)cc1`, the result was inactive.
As for `CCSC(=O)N1CCCCCC1`, the entry is “inactive”; as for `CN(C)C(=O)C(c1ccccc1)c1ccccc1`, “inactive”; as for `CCCCC(CC)C(=O)Cl` (stereo not given), “inactive”.
As for `OCc1ccco1`, the entry is “inactive”.
Then `CNC(=O)O/N=C(\SC)C(=O)N(C)C`, with “inactive”; and `CCNc1nc(Cl)nc(NC(C)C)n1`, with “inactive”; and `O=C(O)COc1ccccc1`, with “inactive”.
Take `CCOc1ccc(N)cc1`: the molecule was called inactive.
Then `ClC(Cl)c1ccccc1`, with “inactive”.
Then `O=[N+]([O-])c1ccc(Cl)cc1`, with “inactive”; and `CC(C)(C)C(=O)CCl`, with “inactive”; and `CN(C)CCC#N`, with “inactive”.
Then `C/C=C/c1ccc2c(c1)OCO2`, with “inactive”.
`Nc1cc(Cl)cc(Cl)c1`: the outcome was inactive.
As for `O=[N+]([O-])c1cc([As](=O)(O)O)ccc1O`, the call was inactive.
As for `Cc1ccc(O)c(C)c1`, the entry is “inactive”.
As for `Oc1ccc(Cl)cc1`, the entry is “inactive”; as for `O=C(O)C1C(C(=O)O)C2(Cl)C(Cl)=C(Cl)C1(Cl)C2(Cl)Cl` (stereo not given), “inactive”; as for `Clc1cnc(Oc2ccc(Oc3ncc(Cl)cc3Cl)cc2)c(Cl)c1`, “inactive”.
Take `CN(C)C(=O)Nc1cccc(C(F)(F)F)c1`: the molecule was called inactive.
Then `COc1cc(-c2ccc(N)c(OC)c2)ccc1N`, with “inactive”; and `C=CC#N`, with “inactive”.
`C=C(C)C(=O)OCC(CC)CCCC` (stereo not given): the molecule was classed as inactive.
In the case of `COC(=O)Nc1cccc(OC(=O)Nc2cccc(C)c2)c1`, the result was inactive.
On to `Nc1nc(N)nc(NC2CC2)n1`, for which the result was inactive.
Then `C[C@]12CC[C@H](O)CC1=CC[C@@H]1[C@@H]2CC[C@]2(C)C(=O)CC[C@@H]12`, with “inactive”.
